Reference: ChEMBL document CHEMBL4513146, “CO-ADD screening of Karazin Kharkiv National University (Ukraine) compounds”
Results with a measured potency or affinity are listed apart.

These compounds were tested on Klebsiella pneumoniae. Details: Concentration 32 ug.mL-1;; ASSAY_TEST Inhibition of Bacterial Growth; detection method Absorption (OD600); MEDIA CAMHB; plate type 384well; NBS; CORNING #3640; time 18 hr.

SMILES | Inhibition [%]
COc1ccccc1N1CCN(C(=O)CSc2nnc3c(=O)n(-c4ccccc4)ccn23)CC1 | 9.27
O=C(Cn1nc2c(SC3CCCCC3)nccn2c1=O)Nc1ccc(Cl)cc1F | 10.76
Cc1ccc(-c2nc(CSc3nc4ccccc4n4c(C(C)C)nnc34)c(C)o2)cc1 | 3.51
Cc1ccc(-c2ccc3nn(Cc4cccc(Br)c4)c(=O)n3n2)cc1C | 14.87
COc1ccc(NC(=O)Cn2nc3c4cc(-c5ccc(OC)cc5)nn4ccn3c2=O)cc1 | 12.45
Cc1ccc(CNC(=O)Cn2nc3c(Sc4cccc(F)c4)nccn3c2=O)cc1 | -2.32
O=C(Cn1nc2c(N3CCOCC3)nccn2c1=O)N1CCN(c2ccccc2F)CC1 | 8.66
Cc1cc2nn(CC(=O)NCc3ccccc3)c(=O)n2c(Nc2ccc(C)c(F)c2)n1 | 12.56
Cc1ccc(Sc2nccn3c(=O)n(CC(=O)Nc4ccc(F)c(Cl)c4)nc23)c(C)c1 | -6.57
O=C(Cn1nc2ccc(-c3ccccc3)nn2c1=O)Nc1cccc(Cl)c1 | 2.74
Cc1cccc(Oc2nc3ccccc3n3c(=O)n(CC(=O)NCc4ccco4)nc23)c1C | 3.72
Cc1ccccc1NC(=O)Cn1nc2c3cc(-c4ccc(Cl)cc4)nn3ccn2c1=O | 14.64
Cc1ccc(NC(=O)Cn2nc3ccc(SCc4ccc(Cl)cc4)nn3c2=O)cc1C | 8.36
COc1ccc(-c2cc3c4nnc(CCC(=O)NCc5ccccc5Cl)n4ccn3n2)cc1 | 3.58
Cc1ccc(NC(=O)Cn2nc3ccc(SC4CCCCC4)nn3c2=O)c(Cl)c1 | 12.19
O=c1n(Cc2nc(-c3ccc4c(c3)OCO4)no2)nc2ccc(-c3ccccc3)nn12 | -1.48
COC(=O)c1ccc(CN(c2ccc(Cl)cc2)S(=O)(=O)c2ccc3nncn3c2)o1 | 0.53
Cc1ccccc1Oc1nc2ccccc2n2c(=O)n(CC(=O)NCc3ccc4c(c3)OCO4)nc12 | 17.68
O=C(Cn1nc2c(Oc3ccccc3)nccn2c1=O)Nc1ccccc1C(F)(F)F | 6.19
Cc1cc2nn(CC(=O)Nc3cc(F)ccc3C)c(=O)n2c(Nc2ccc(C)c(F)c2)n1 | 11.43

SMILES | Inhibition [%]
Cc1ccc(Oc2nccn3c(=O)n(CC(=O)N4CCN(c5ccccc5F)CC4)nc23)cc1 | 13.64
Cc1nnc2c(=O)n(CC(=O)Nc3cccc(F)c3)c3ccccc3n12 | 11.8
Cc1cccc(C)c1NC(=O)Cn1nc2n(C)c(=O)c3c(c(-c4ccccc4)cn3C)n2c1=O | 10.1
Cc1ccc(NC(=O)CSc2nnc3ccc(C(=O)Nc4cccc(F)c4)cn23)cc1F | 6.03
COc1cccc(Sc2nc3ccccc3n3c(=O)n(CC(=O)Nc4ccc(Cl)cc4)nc23)c1 | 2.35
Cc1ccc(C)c(NC(=O)Cn2nc3c(N4CCCC(C)C4)nccn3c2=O)c1 (centres undefined) | 3.52
Cc1ccc(NC(=O)CSc2nc3ccccc3n3c(C(C)C)nnc23)c(Cl)c1 | 0.92
O=c1c2nn(Cc3ccc(F)cc3)c(=O)n2ccn1-c1ccccc1 | 9.86
CCCCN(C)c1ccc2nnc(CCc3nc(-c4cccc(Br)c4)no3)n2n1 | 13.86
COC(=O)c1ccccc1NC(=O)Cn1nc2c(Oc3ccccc3C)nccn2c1=O | 8.93
Cc1ccc(Cl)cc1NC(=O)CSc1nnc2ccc(C(=O)Nc3cccc(F)c3)cn12 | 3.53
Cc1ccc(NC(=O)Cn2nc3c4c5c(sc4ncn3c2=O)CCCC5)cc1C | 7.59
O=C(Cn1nc2c(N3CCOCC3)nccn2c1=O)NCc1ccc(Cl)cc1 | 8.43
CCOC(=O)c1ccccc1NC(=O)Cn1nc2c(Oc3ccccc3)nccn2c1=O | 14.49
CCOC(=O)c1ccc(NC(=O)Cn2nc3ccc(C(=O)Nc4cccc(C)c4)cn3c2=O)cc1 | 6.83
CCOc1cccc(CNC(=O)CCc2nnc3ccc(-c4ccc(C)cc4)nn23)c1 | 8.62
O=C(Cn1nc2c3cc(-c4ccc(Cl)cc4)nn3ccn2c1=O)NCc1ccccc1 | 15.63
CCCCc1ccc(NC(=O)Cn2nc3c(N4CCN(c5ccccc5C)CC4)nccn3c2=O)cc1 | -4.55
COc1cccc(CN(c2ccc(Cl)cc2)S(=O)(=O)c2ccc3nncn3c2)c1 | 6.15
